Data as given in the supplement of paper PMC9694430.

Experiments:
Test in all cases: thermal shift delta Tm vs DMSO control; higher = stronger stabilization (binding)
Conditions in all cases: 12.5 µM; protein concentration 2 µM
LOC_OS02G45750-cb003 = system: LOC_OS02G45750-cb003
In short: (§1)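 Rice kinase domain constructs, made in E. coli and purified, were placed in 96-well plates at 2 μM in 19.5 μl of 100 mM potassium phosphate pH 7.5, 150 mM NaCl, 10% glycerol and 5 × SYPRO Orange, with compound in DMSO. A temperature ramp from 25°C to 95°C at 0.05°C/s was used for differential scanning fluorimetry. The melting temperature shift is a triplicate mean compared with DMSO-only protein, derived from Boltzmann fits.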

LOC_OS02G54510-cb004 = system: LOC_OS02G54510-cb004
In short: as §1

LOC_OS03G04050-cb001 = system: LOC_OS03G04050-cb001
In short: as §1

LOC_OS03G12390-cb001 = system: LOC_OS03G12390-cb001
In short: as §1

LOC_OS03G27990-cb004 = system: LOC_OS03G27990-cb004
In short: as §1

LOC_OS03G50450-cb001 = system: LOC_OS03G50450-cb001
In short: as §1

LOC_OS03G50810-cb003 = system: LOC_OS03G50810-cb003
In short: as §1

LOC_OS04G35114-cb001 = system: LOC_OS04G35114-cb001
In short: as §1

LOC_OS04G38480-cb003 = system: T1, LOC_OS04G38480-cb003
T1 sequence (whole entry): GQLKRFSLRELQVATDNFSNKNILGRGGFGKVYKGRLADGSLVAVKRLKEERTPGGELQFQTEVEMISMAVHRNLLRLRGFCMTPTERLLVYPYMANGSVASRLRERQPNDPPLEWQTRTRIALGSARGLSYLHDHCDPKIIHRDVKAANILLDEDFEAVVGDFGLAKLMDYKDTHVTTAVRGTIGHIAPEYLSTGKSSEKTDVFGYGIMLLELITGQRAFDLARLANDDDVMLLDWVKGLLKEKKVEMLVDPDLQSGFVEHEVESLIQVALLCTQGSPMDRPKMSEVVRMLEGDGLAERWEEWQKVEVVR
In short: as §1

LOC_OS04G41100-cb001 = system: T2, LOC_OS04G41100-cb001
T2 sequence (whole entry): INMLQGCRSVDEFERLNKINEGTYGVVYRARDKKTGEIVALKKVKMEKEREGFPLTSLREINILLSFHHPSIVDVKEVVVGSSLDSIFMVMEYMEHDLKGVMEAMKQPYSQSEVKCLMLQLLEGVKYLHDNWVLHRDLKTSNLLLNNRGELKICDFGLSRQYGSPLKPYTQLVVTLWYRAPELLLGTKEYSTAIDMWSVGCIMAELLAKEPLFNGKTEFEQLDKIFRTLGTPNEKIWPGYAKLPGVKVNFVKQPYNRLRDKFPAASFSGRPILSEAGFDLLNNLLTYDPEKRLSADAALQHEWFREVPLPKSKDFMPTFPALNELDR
In short: as §1

LOC_OS04G57630-cb004 = system: LOC_OS04G57630-cb004
In short: as §1

LOC_OS05G07850-cb002 = system: LOC_OS05G07850-cb002
In short: as §1

LOC_OS05G16824-cb004 = system: LOC_OS05G16824-cb004
In short: as §1

LOC_OS05G28520-cb001 = system: LOC_OS05G28520-cb001
In short: as §1

LOC_OS05G30820-cb001 = system: LOC_OS05G30820-cb001
In short: as §1

LOC_OS05G43570-cb004 = system: LOC_OS05G43570-cb004
In short: as §1

LOC_OS06G16330-cb003 = system: LOC_OS06G16330-cb003
Chain of LOC_OS06G16330-cb003 (as listed by the source): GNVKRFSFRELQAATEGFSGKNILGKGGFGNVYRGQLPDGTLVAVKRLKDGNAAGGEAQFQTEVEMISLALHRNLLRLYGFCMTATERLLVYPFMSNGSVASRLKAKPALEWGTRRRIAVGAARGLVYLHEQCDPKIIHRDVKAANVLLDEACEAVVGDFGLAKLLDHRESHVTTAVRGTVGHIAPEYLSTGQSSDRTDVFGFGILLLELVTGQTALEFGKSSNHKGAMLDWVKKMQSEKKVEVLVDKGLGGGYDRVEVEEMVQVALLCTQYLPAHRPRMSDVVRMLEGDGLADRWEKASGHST
In short: as §1

LOC_OS06G22820-cb001 = system: T3, LOC_OS06G22820-cb001
T3 sequence (whole entry): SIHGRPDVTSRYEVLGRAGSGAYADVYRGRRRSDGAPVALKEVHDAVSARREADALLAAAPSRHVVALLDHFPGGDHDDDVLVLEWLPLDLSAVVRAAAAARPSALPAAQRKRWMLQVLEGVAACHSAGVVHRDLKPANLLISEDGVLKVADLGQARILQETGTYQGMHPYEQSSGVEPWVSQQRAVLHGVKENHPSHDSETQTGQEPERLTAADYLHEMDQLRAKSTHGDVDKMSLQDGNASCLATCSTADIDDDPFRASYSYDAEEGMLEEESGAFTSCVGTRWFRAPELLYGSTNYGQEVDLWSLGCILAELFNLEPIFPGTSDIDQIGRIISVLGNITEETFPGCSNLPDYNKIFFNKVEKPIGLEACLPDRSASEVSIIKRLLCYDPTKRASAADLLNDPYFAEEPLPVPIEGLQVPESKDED
In short: as §1

LOC_OS07G06570-cb004 = system: LOC_OS07G06570-cb004
In short: as §1

LOC_OS07G07230-cb001 = system: LOC_OS07G07230-cb001
In short: as §1
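Also: purified Escherichia coli-expressed rice kinase domain construct.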

SMILES | thermal shift delta Tm (LOC_OS02G45750-cb003) | thermal shift delta Tm (LOC_OS02G54510-cb004) | thermal shift delta Tm (LOC_OS03G04050-cb001) | thermal shift delta Tm (LOC_OS03G12390-cb001) | thermal shift delta Tm (LOC_OS03G27990-cb004) | thermal shift delta Tm (LOC_OS03G50450-cb001) | thermal shift delta Tm (LOC_OS03G50810-cb003) | thermal shift delta Tm (LOC_OS04G35114-cb001) | thermal shift delta Tm (LOC_OS04G38480-cb003) | thermal shift delta Tm (LOC_OS04G41100-cb001) | thermal shift delta Tm (LOC_OS04G57630-cb004) | thermal shift delta Tm (LOC_OS05G07850-cb002) | thermal shift delta Tm (LOC_OS05G16824-cb004) | thermal shift delta Tm (LOC_OS05G28520-cb001) | thermal shift delta Tm (LOC_OS05G30820-cb001) | thermal shift delta Tm (LOC_OS05G43570-cb004) | thermal shift delta Tm (LOC_OS06G16330-cb003) | thermal shift delta Tm (LOC_OS06G22820-cb001) | thermal shift delta Tm (LOC_OS07G06570-cb004) | thermal shift delta Tm (LOC_OS07G07230-cb001)
Cc1cc(C(=O)NOCCO)c(Nc2ccc(I)cc2F)n(C)c1=O | -0.39 °C | 0.03 °C | 0.19 °C | -0.3 °C | 0.02 °C | 1.11 °C | -0.06 °C | 0.41 °C | 0.64 °C | 0.58 °C | 0.11 °C | 0.04 °C | -9.58 °C | -0.17 °C | 0.7 °C | 0.18 °C | -0.11 °C | 0.38 °C | 1.15 °C | 0.15 °C
COc1ncc(-c2ccc3nccc(-c4ccnnc4)c3c2)cc1NS(=O)(=O)c1ccc(F)cc1F | 1.38 °C | 0.45 °C | 0.9 °C | 0.76 °C | 0.69 °C | 1.26 °C | 1.09 °C | 2.35 °C | 1.39 °C | 0.74 °C | 0.93 °C | 6.11 °C | 2.11 °C | 0.26 °C | 0.47 °C | 0.73 °C | 2.61 °C | 0.6 °C | 0.86 °C | -0.21 °C
Cc1cc(Nc2nc(N[C@@H](C)c3ncc(F)cn3)ncc2Cl)[nH]n1 | 3.59 °C | 2.58 °C | 0.1 °C | 5.26 °C | 0.82 °C | 2.31 °C | 3.08 °C | 1.86 °C | 2.03 °C | 0.47 °C | 0.37 °C | 10.9 °C | 8.64 °C | 0.22 °C | 1.6 °C | 0.91 °C | 7.15 °C | 0.49 °C | 0.97 °C | 0.17 °C
OC(c1cc(-c2ccc(Cl)cc2)nc2ccccc12)C1CCCCN1 (stereo not given) [Vacquinol-1] | 1.11 °C | -0.34 °C | 0.42 °C | 0.39 °C | 0.57 °C | 1.11 °C | 0.65 °C | 0.88 °C | 1.95 °C | 0.59 °C | 0.38 °C | 3.49 °C | 1.23 °C | 0.66 °C | 0.43 °C | 0.64 °C | 0.55 °C | 0.46 °C | 0.14 °C | -0.36 °C
O=C(Cc1ccc(-c2ccc(OCCN3CCOCC3)cc2)cn1)NCc1ccccc1 | 0.29 °C | 0.08 °C | 0.31 °C | 0.07 °C | 0.38 °C | 0.47 °C | 0.43 °C | 0.43 °C | 0.12 °C | 0.27 °C | 0.12 °C | 0.35 °C | -2.04 °C | 0.32 °C | 0.37 °C | 0.34 °C | -0.02 °C | 0.6 °C | 0.25 °C | -0.12 °C
